From PubChem BioAssay (NCI)
This is part of a sample that, as a whole, favours compounds with a hit. Of some 79,000 tested, about 15% had one in any assay. Cut-off read from the data, not from the text of the source: active = growth inhibition above about 70%; inactive = the rest.

How the values were obtained:
[1] = NCI Yeast Anticancer Drug Screen. Data for the rad50 strain (AID 155);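 note: 0% = growth of vehicle-only cultures of the same strain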; conditions: S. cerevisiae rad50 strain growth inhibition; at 50.0 µM; stronger effect = higher value
How it was run: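 Relative growth inhibition (compound vs vehicle) was measured in yeast with a defined repair-gene alteration.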

[2] = NCI Yeast Anticancer Drug Screen. Data for the mec2-1 strain (AID 157); conditions: S. cerevisiae mec2-1 strain, at 50.0 µM, stronger effect = higher value
How it was run: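 mec2-1 yeast strain, carrying an alteration in DNA damage repair or cell cycle control, was exposed to compounds; growth inhibition was measured relative to vehicle-treated controls.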

[3] = NCI Yeast Anticancer Drug Screen. Data for the sgs1 mgt1 strain (AID 161);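 note: 0% = growth of cultures given vehicle only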; conditions: S. cerevisiae sgs1 mgt1 strain, at 50.0 µM, stronger effect = higher value
How it was run: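 Percent growth inhibition was derived by comparing compound-exposed mutant yeast with vehicle-exposed cultures. The strain carries alterations in DNA damage repair.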

[4] = NCI Yeast Anticancer Drug Screen. Data for the cln2 rad14 strain (AID 165);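 note: 0% = growth equal to vehicle treated cultures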; conditions: S. cerevisiae cln2 rad14 strain, at 50.0 µM, stronger effect = higher value
How it was run: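 Yeast carrying cln2 and rad14 alterations (cell cycle control and DNA damage repair) were exposed to compounds. Growth inhibition was measured against vehicle-treated controls.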

[5] = NCI Yeast Anticancer Drug Screen. Data for the bub3 strain (AID 167); conditions: S. cerevisiae bub3 mutant strain, at 50.0 µM, stronger effect = higher value
How it was run: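 Screening used yeast with an engineered genetic alteration affecting cell cycle control. Compound-exposed cultures were compared with vehicle cultures, and reduced growth was taken as inhibition.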

[6] = NCI Yeast Anticancer Drug Screen. Data for the mlh1 rad18 strain (AID 175); conditions: S. cerevisiae mlh1 rad18 strain growth inhibition; at 50.0 µM; stronger effect = higher value
How it was run: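 Growth inhibition of the yeast strain was measured after compound exposure and expressed relative to vehicle-treated controls. The strain carries defined defects in DNA damage repair.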

Measured: growth inhibition

CC(C)=CCNc1ncnc2c1c(C#N)cn2C1OC(CO)C(O)C1O (stereo unspecified)
inactive: [1] -1.2% | [2] -23.7% | [3] -23.4% | [4] 15.7% | [5] -17.5% | [6] -5.95%

CCCCCCCC(=O)N1C2CN3C4=C(C(=O)C(N)=C(C)C4=O)C(COC(N)=O)C3(OC)C21 (stereo unspecified)
inactive: [1] 18.6% | [2] 13.1% | [3] 30.4% | [4] 20.8% | [5] 19.1% | [6] 47.1%

Cc1cc(C)nc(NS(=O)(=O)c2ccc(Nc3c4ccccc4nc4c(C(=O)Nc5ccc(S(=O)(=O)N=C(N)N)cc5)cccc34)cc2)n1
inactive: [1] 24.1% | [2] 35.8% | [3] 30.9% | [4] 35.2% | [5] 19.6% | [6] 44.1%

Cn1c([N+](=O)[O-])cnc1COc1ccc(OCc2ncc([N+](=O)[O-])n2C)cc1
inactive: [1] 4.45% | [2] -20.1% | [3] -0.55% | [4] 27.6% | [5] 0.4% | [6] -2.7%

C/C(=N\NC(=O)c1ccccc1O)c1cccc(/C(C)=N/NC(=O)c2ccccc2O)n1.O=S(=O)([O-])[O-].[Fe+2]
inactive: [1] 11.4% | [2] 38.8% | [3] 39.5% | [4] -0.9% | [5] 0.65% | [6] 40.7%

NS(=O)(=O)c1cccc([N+](=O)[O-])c1
inactive: [1] 21.1% | [2] 5% | [3] 6.7% | [4] 5.95% | [5] -2.5% | [6] -13.1%

N#CC(C#N)=C(N)/C(C#N)=C/c1ccc(O)c(O)c1
inactive: [1] -14.2% | [2] -4.9% | [3] -5.25% | [4] 3.7% | [5] 2.4% | [6] 6.85%

Clc1cc2nnn(C3CCCCO3)c2cc1Cl (stereo unspecified)
inactive: [1] 9.75% | [2] -3.05% | [3] -23.4% | [4] -12.3% | [5] -0.9% | [6] 14.4%

COc1ccc(/C=C/C(=O)CC(=O)/C=C/c2ccc(OC)cc2)cc1
inactive: [1] 23.1% | [2] 35% | [3] 7.65% | [4] 0.6% | [5] -2.75% | [6] 10.8%

Nc1cc(Cl)c(N(CCO)C2=NCCN2)c(Cl)c1
inactive: [1] 3.8% | [2] -3.25% | [3] 3.05% | [4] -12.2% | [5] 1.3% | [6] -5.75%

O=C1CC23CC(=O)CC2(C1)c1ccccc1C3=O (stereo unspecified)
inactive: [1] 11.1% | [2] -11.8% | [3] 4.65% | [4] 6.2% | [5] 3.05% | [6] 13.7%

Cn1c2ccc(Br)cc2c2cc(Br)cc([N+](=O)[O-])c21
inactive: [1] 6.55% | [2] 5.05% | [3] 14.9% | [4] -4.95% | [5] -2.05% | [6] 15.3%

COC(=O)C1C(=C(c2ccccc2)c2ccccc2)C1c1ccccc1 (stereo unspecified)
inactive: [1] -1.75% | [2] -15.2% | [3] -11.8% | [4] -11.4% | [5] 6.85% | [6] -8.7%

CCOCCn1c(=O)cc(C)c2ccccc21
inactive: [1] -20.3% | [2] 1.6% | [3] -16.8% | [4] -41.3% | [5] 14.2% | [6] -13.7%

C/C(N)=N/OCc1ccccc1
inactive: [1] 8.9% | [2] 6.95% | [3] 10.7% | [4] 4.7% | [5] 10.2% | [6] 7.7%

CC(=O)Nc1ncn(C)c1S(N)(=O)=O
inactive: [1] -4.3% | [2] -19.1% | [3] -1.45% | [4] -16.3% | [5] -7.9% | [6] 15.5%

c1csc(C2=NCCC2)c1
inactive: [1] 0.35% | [2] -6.65% | [3] 6.35% | [4] 36.5% | [5] 31.6% | [6] 3.3%

CCN(CC)c1ccc(N)cc1
inactive: [1] -4.05% | [2] -9.9% | [3] 26.1% | [4] -4.4% | [5] -3.1% | [6] 35.1%

Cc1cccc(C2=C/C(=C(\SS/C(C(=O)c3ccc(OCC(=O)O)c(Cl)c3Cl)=C3\C=C(c4cccc(C)c4)SS3)C(=O)c3ccc(OCC(=O)O)c(Cl)c3Cl)SS2)c1
inactive: [1] -6.65% | [2] -22.8% | [3] -0.6% | [4] 1.95% | [5] -5.15% | [6] -10.7%

C/C(=N\N(C)S(=O)(=O)c1ccc(C)cc1)c1ccccc1
inactive: [1] 10.1% | [2] -6.9% | [3] -5.5% | [4] -30.1% | [5] -10.1% | [6] 0.65%

Cc1cc(=O)oc2c1ccc1occc(=O)c12
inactive: [1] -16.6% | [2] 10.4% | [3] -10.3% | [4] 4.95% | [5] 11.9% | [6] -11%
